Among the test systems are DU-145 prostate; K-562 leukemia; MALME-3M melanoma; MDA-MB-231 breast; RXF 393 renal; SF-268 CNS; SF-295 CNS; SF-539 CNS; UACC-257 melanoma; M14 melanoma; HCT-15 colon; HT29 colon; SNB-75 CNS; SNB-19 CNS; U251 CNS; PC-3 prostate; SK-MEL-5 melanoma; UACC-62 melanoma; SK-MEL-28 melanoma; LOX IMVI melanoma.
What all share (test): NCI-60 one-dose screen, 48 h (100 = growth as untreated, 0 = no growth, -100 = all killed)
What all share (details): 10 µM unless noted

Compounds without any hit were thinned out: in the full panel of roughly 83,000, 20% have a hit.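 Values shown are percent growth following 48 h exposure of cells in 96-well plates to a single concentration of compound; below 10 was considered active.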 A number with no mark means an inactive call. Activity calls are given as the source filed them.

Regarding `CC(=O)N1N=C(c2ccc(Nc3nc(Nc4ccc(F)cc4)nc(Nc4ccc(F)cc4)n3)cc2)CC1c1cccc([N+](=O)[O-])c1` (configuration not stated), the growth in the assay on DU-145 prostate is 106%; in the assay on K-562 leukemia, 76.7%; in the assay with MALME-3M melanoma, 91.3%; in the assay on MDA-MB-231 breast it was 84.6%; in the assay with RXF 393 renal, 81.4%; in the assay with SF-268 CNS, 103%. For the same compound, the growth in the assay with SF-295 CNS is 482%; with SF-539 CNS, 92.9%; with UACC-257 melanoma, 115%; in the assay on M14 melanoma, 94.1%; in the assay on HCT-15 colon it was 91.7%; in the assay with HT29 colon it was 48.5%. Besides, the growth with SNB-75 CNS was 21.8%; in the assay with SNB-19 CNS, 92.5%; with U251 CNS, 86.7%; in the assay with PC-3 prostate it was 70.9%; with SK-MEL-5 melanoma it was 78.8%; in the assay with UACC-62 melanoma it was 92.6%. Besides, the growth in the assay on SK-MEL-28 melanoma is 74.4%.

As for `CC(CCc1ccc(Cl)c(Cl)c1)NCc1ccc(C(C)(C)C)cc1` (configuration not stated), the growth is 101% in the assay with DU-145 prostate; 25.2% in the assay on K-562 leukemia; 97.6% in the assay with MALME-3M melanoma; 72.9% in the assay with MDA-MB-231 breast; 89.6% with RXF 393 renal; 92.9% with SF-268 CNS. The growth was 112% with SF-295 CNS; 96.8% with SF-539 CNS; 64.5% in the assay with UACC-257 melanoma; 86.1% with M14 melanoma; 77.3% with HCT-15 colon; 39.6% in the assay with HT29 colon. For the same compound, the growth in the assay on SNB-75 CNS was 70.6%; in the assay on SNB-19 CNS, 92.5%; in the assay on U251 CNS, 70.6%; in the assay with PC-3 prostate it was 77.5%; with SK-MEL-5 melanoma it was 92.8%; in the assay with UACC-62 melanoma, 89.9%. Moreover, in the assay with SK-MEL-28 melanoma, the growth was 91.9%.

Take `CC1(C)CC(=O)C2=C(C1)N(c1ccc(OC(F)(F)F)cc1)C(N)=C(C#N)C2c1ccc(Cl)cc1` (configuration not stated): the growth in the assay on DU-145 prostate is 91.3%; with K-562 leukemia, 86.5%; with MALME-3M melanoma it was 85%; with MDA-MB-231 breast, 80.8%; in the assay with RXF 393 renal it was 66.7%; in the assay with SF-268 CNS, 74.3%. The growth with SF-295 CNS is 81.6%; in the assay with SF-539 CNS, 82.2%; in the assay on UACC-257 melanoma, 84.1%; with M14 melanoma, 93.7%; with HCT-15 colon, 97.1%; in the assay on HT29 colon, 87.2%. In addition, the growth with SNB-75 CNS was 52.6%; in the assay with SNB-19 CNS, 57.4%; in the assay on U251 CNS, 56.2%; in the assay on PC-3 prostate, 76.8%; with UACC-62 melanoma, 85.5%; in the assay on LOX IMVI melanoma, 86%. Besides, the growth in the assay on SK-MEL-28 melanoma is 96.2%.

As for `CC(=O)OC1CCC2(C)C(=CC3C4CCC(=O)C4(C)CCC32)C1` (configuration not stated), the growth is 101% in the assay with DU-145 prostate; 95% in the assay with K-562 leukemia; 112% in the assay on MALME-3M melanoma; 98.2% in the assay with MDA-MB-231 breast; 115% in the assay on RXF 393 renal; 96% in the assay on SF-268 CNS. Further, the growth with SF-295 CNS was 95.5%; in the assay on SF-539 CNS it was 99.1%; with UACC-257 melanoma it was 110%; in the assay with M14 melanoma, 98%; with HCT-15 colon, 98.2%; in the assay on HT29 colon it was 99.7%. The growth with SNB-75 CNS is 83.8%; in the assay on SNB-19 CNS, 98.6%; with U251 CNS it was 98.5%; in the assay with PC-3 prostate it was 101%; in the assay on UACC-62 melanoma, 101%; in the assay with LOX IMVI melanoma, 100%. Also, the growth with SK-MEL-28 melanoma was 102%.

As to `COc1ccc(Cl)cc1NC(=O)C(Br)C(Br)C(=O)O` (configuration not stated), the growth in the assay on DU-145 prostate is 97.2%; in the assay with K-562 leukemia it was -27% (active); with MALME-3M melanoma, 46.2%; with MDA-MB-231 breast, 46.2%; in the assay with RXF 393 renal it was 44.4%; in the assay with SF-268 CNS, 19.7%. The growth is 99.8% in the assay on SF-295 CNS; 77.7% in the assay on SF-539 CNS; 60.8% in the assay with UACC-257 melanoma; 75.9% in the assay on M14 melanoma; 67.5% in the assay on HCT-15 colon; 108% in the assay with HT29 colon. In addition, the growth with SNB-75 CNS was 103%; in the assay with SNB-19 CNS it was 122%; with U251 CNS, 49.9%; with PC-3 prostate, 56.3%; in the assay on UACC-62 melanoma, 7.23% (active); in the assay on LOX IMVI melanoma it was -69.8% (active). Further, the growth with SK-MEL-28 melanoma is 60.1%.

Regarding `Cc1ccc(NS(=O)(=O)c2ccc3c(c2)C(=O)CC(c2ccc(C(=O)C(C)C)cc2)N3)cc1C` (configuration not stated), the growth in the assay with DU-145 prostate was 83.5%; in the assay with K-562 leukemia, 39.7%; in the assay on MALME-3M melanoma, 51.1%; with MDA-MB-231 breast it was 78.5%; with RXF 393 renal, 75.3%; in the assay with SF-268 CNS, 68%. Besides, the growth is 37.7% with SF-295 CNS; 71.5% with SF-539 CNS; 43.1% with UACC-257 melanoma; 73% in the assay with M14 melanoma; 57% in the assay on HCT-15 colon; 91.3% in the assay on HT29 colon. Besides, the growth in the assay on SNB-75 CNS is 55.7%; in the assay with SNB-19 CNS it was 68.2%; with U251 CNS, 68%; with PC-3 prostate, 46%; in the assay on UACC-62 melanoma it was 52.8%; in the assay on LOX IMVI melanoma it was 55.6%. In the assay on SK-MEL-28 melanoma, the growth is 77%.

Consider `CC/C=C\C[C@H](O)C/C=C1/C(=O)C=C[C@@H]1C/C=C\CCCC(=O)OC`, for which the growth is 20.2% in the assay with DU-145 prostate; 2.74% (active) in the assay with K-562 leukemia; 9.07% (active) in the assay with MALME-3M melanoma; 11.9% in the assay with MDA-MB-231 breast; -19.6% (active) in the assay on RXF 393 renal; 15.1% in the assay with SF-268 CNS. The growth with SF-295 CNS is -1.98% (active); with SF-539 CNS, 7.57% (active); with UACC-257 melanoma, -17.5% (active); with M14 melanoma, -1.46% (active); in the assay on HCT-15 colon, -20.3% (active); in the assay with HT29 colon, -54.7% (active). Besides, the growth is 57.8% with SNB-75 CNS; 35.2% with SNB-19 CNS; -72.8% (active) with U251 CNS; -11.3% (active) in the assay with PC-3 prostate; -84.7% (active) in the assay on SK-MEL-5 melanoma; -40.3% (active) with UACC-62 melanoma. Besides, the growth in the assay on SK-MEL-28 melanoma is -34.3% (active).

`OC(c1cccc(-n2ccc(C(F)(F)F)n2)c1)c1cnccc1NC1CCCCCC1` (configuration not stated): the growth in the assay on DU-145 prostate is 2.76% (active); in the assay on K-562 leukemia it was 3.64% (active); in the assay on MALME-3M melanoma, -79% (active); in the assay with MDA-MB-231 breast, -76.4% (active); with RXF 393 renal, 14.2%; with SF-268 CNS, 64.4%. For the same compound, the growth in the assay with SF-295 CNS was 81.3%; in the assay on SF-539 CNS, 61.3%; with UACC-257 melanoma, -17.8% (active); with M14 melanoma, -75.1% (active); in the assay with HCT-15 colon, -39.2% (active); with HT29 colon it was -0.162% (active). Also, the growth in the assay with SNB-75 CNS is 64.4%; in the assay on SNB-19 CNS it was 71.1%; in the assay on U251 CNS, -42.6% (active); in the assay with PC-3 prostate, 41.2%; in the assay on SK-MEL-5 melanoma it was 33.8%; in the assay with UACC-62 melanoma, 32.2%. Further, in the assay on SK-MEL-28 melanoma, the growth was -65.3% (active).

For the origin of these results see PubChem BioAssay (NCI).
